In PubChem BioAssay (NCATS) one finds Potency and outcome data, which are given here for 28 molecules.

Test [1] is described as follows: Confirmatory screen GU Rhodamine qHTS for Zika virus inhibitors qHTS (AID 1347157). Further: nearly all actives have a fitted effect of over 70% in size. Further: potency means the concentration at half of the fitted maximal effect. The essentials: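 In dose–response format, inhibition of unlinked protease (25 nM) was measured with 1.5 microM bis-peptide Rhodamine110 substrate. Aprotinin served as the intraplate control.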
A short description of test [2]: ZIKV-mCherry secondary qHTS for Zika virus inhibitors (AID 1347158). Further: top concentration of the series differs between compounds. The method, boiled down:
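Percent infection is the share of Hoechst-identified Vero nuclei with mCherry signal above 450 RFU (3 SD over negative controls). Cells were infected with recombinant ZIKV-mCherry at MOI 1 after compound addition and imaged 48–72 h later.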
A general note: In qHTS, concentration-response curves come from the screen itself.

Test [3] concerns Zika virus NS2B-NS3 protease. Kind of test: Primary screen GU AMC qHTS for Zika virus inhibitors (AID 1347154). Further: nearly all actives have a fitted effect of over 70% in size. The essentials: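 Fluorogenic AMC-substrate cleavage by noncovalent NS2B-NS3 protease complex (25 nM, pH 8.0 Tris buffer with Tween 20) followed for 15 minutes at room temperature (~20% conversion). Percent inhibition from ex340/em450 signal change, fitted by 4-parameter Hill equation.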

Another test has as its target Furin (Homo sapiens) (UniProt P09958). Nature of the test: Furin counterscreen qHTS for Zika virus inhibitors (AID 1347149).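 Further: purified recombinant full-length human furin enzyme at 5 nM; fluorescence gain from furin cutting a BOC-RVRR-AMC peptide substrate over 15 min; top concentration of the series differs between compounds; nearly all actives have a fitted effect of over 70% in size.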 The method, boiled down:
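Counterscreen measures cleavage of 2 microM BOC-RVRR-AMC, below its ~15 microM Km, by 5 nM full-length human furin at pH 7.0 after a 15-min compound preincubation. Inhibition derives from the 15-min fluorescence increase at 37C.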
On the technique in general: The purpose of a counterscreen is to sort out artefacts and off-target activity.

Test [4] is described as follows: qHTS of pediatric cancer cell lines to identify multiple opportunities for drug repurposing: Primary screen for Saos-2 cells (AID 1347097). Further: nearly all actives have a fitted effect of over 40% in size. Further: potency means the concentration at half of the fitted maximal effect. The essentials:
(§1)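 Quantitative HTS format: each compound titrated (MIPE 11 points from 0.78 nM, NPC 8 points from 0.59 nM) onto cells plated 5 hours earlier. After 48 h at 37 degrees C, CellTiter-Glo luminescence was recorded.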

Test [5] is described as follows: qHTS of pediatric cancer cell lines to identify multiple opportunities for drug repurposing: Primary screen for NB1643 cells (AID 1347099). Further: nearly all actives have a fitted effect of over 50% in size. The essentials: as §1
A short description of test [6]: qHTS of pediatric cancer cell lines to identify multiple opportunities for drug repurposing: Primary screen for LAN-5 cells (AID 1347100). The method, boiled down:
(§2)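 Cells (500-1,000/well) rested 5 h, then received compounds for 48 h; metabolically active cells were measured by CellTiter-Glo luminescence. Final concentrations spanned up to 46 µM (MIPE, 11-point) or 0.59 nM-46 µM (NPC, 8-point) in primary screens, 11-point in follow-ups.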

Test [7] is described as follows: qHTS of pediatric cancer cell lines to identify multiple opportunities for drug repurposing: Primary screen for BT-12 cells (AID 1347101). Further: nearly all actives have a fitted effect of over 25% in size. The method, boiled down: as §2
Test [8] is described as follows: qHTS of pediatric cancer cell lines to identify multiple opportunities for drug repurposing: Primary screen for Rh18 cells (AID 1347102). Further: nearly all actives have a fitted effect of over 65% in size. The method, boiled down:
as §2

Test [9] can be described thus: qHTS of pediatric cancer cell lines to identify multiple opportunities for drug repurposing: Primary screen for RD cells (AID 1347104). Further: nearly all actives have a fitted effect of over 55% in size. The method, boiled down: as §1
Test [10] in a line: qHTS of pediatric cancer cell lines to identify multiple opportunities for drug repurposing: Primary screen for MG 63 (6-TG R) cells (AID 1347105). Further: nearly all actives have a fitted effect of over 50% in size. The essentials:
as §1

Test [11] in a line: qHTS of pediatric cancer cell lines to identify multiple opportunities for drug repurposing: Primary screen for control Hh wild type fibroblast cells (AID 1347106).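 Further: series mostly up to about 46 µM; a drop in luminescence marks cytotoxicity and a rise apparent proliferation; nearly all actives have a fitted effect of over 55% in size.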 The essentials: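 Cells (500-1,000/well) in growth media were settled 5 h at 37 degrees C, then given compounds for 48 h. Viability was read as CellTiter-Glo luminescence. Primary runs used MIPE at 11 points (0.78 nM-46 µM) and NPC at 8 points (0.59 nM-46 µM); follow-ups used 11 points.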

Test [12] is described as follows: qHTS of pediatric cancer cell lines to identify multiple opportunities for drug repurposing: Primary screen for Rh30 cells (AID 1347107). Further: series mostly up to about 46 µM; nearly all actives have a fitted effect of over 75% in size. The essentials:
as §2

The nature of test [13]: qHTS of pediatric cancer cell lines to identify multiple opportunities for drug repurposing: Primary screen for Rh41 cells (AID 1347108).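 Further: series mostly up to about 46 µM; luminescence drop marks cytotoxic hits; nearly all actives have a fitted effect of over 70% in size.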 The method, boiled down: as §1
Test [14] can be described thus: qHTS of pediatric cancer cell lines to identify multiple opportunities for drug repurposing: Primary screen for SK-N-SH cells (AID 1347098).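 Further: DMSO served as neutral control and bortezomib at 2.3 µM as positive control; nearly all actives have a fitted effect of over 65% in size.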 The essentials:
as §2

The nature of test [15]: qHTS of pediatric cancer cell lines to identify multiple opportunities for drug repurposing: Primary screen for OHS-50 cells (AID 1347103). Further: nearly all actives have a fitted effect of over 40% in size. The essentials:
as §2

Test [16] relates to Zika virus NS2B-NS3 protease (unlinked). Kind of test: Optimization of GU AMC qHTS for Zika virus inhibitors: Unlinked NS2B-NS3 protease assay (AID 1347151). Further: nearly all actives have a fitted effect of over 80% in size. Further: potency means the concentration at half of the fitted maximal effect. The method, boiled down:
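Noncovalent NS2B hydrophilic domain–NS3 protease complex (25 nM final) in 10 mM Tris-HCl pH 8.0, 0.01% Tween 20; AMC substrate, room temperature 15 min (~20% conversion); fluorescence change normalized, 4-parameter Hill fit.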

The subject of test [17] is Zika virus NS2B-NS3 protease (unlinked complex). Nature of the test: Confirmatory screen GU AMC qHTS for Zika virus inhibitors (AID 1347153). Further: nearly all actives have a fitted effect of over 70% in size. The method, boiled down:
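Compounds were preincubated 15 min at room temperature with 25 nM noncovalent NS2B-NS3 protease at pH 8.0; AMC substrate added at 10 microM and 15-min fluorescence gain (340/450 nm) converted to percent inhibition, fitted 4-parameter.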

Test [18] relates to Zika virus NS2B-NS3 protease (linked construct). Nature of the test: Confirmatory screen NINDS AMC qHTS for Zika virus inhibitors (AID 1347152). To be noted: Purified linked NS2B-NS3, AMC substrate fluorescence. The method, boiled down:
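Linked NS2B-NS3 protease, 1 nM, in 10 mM Tris-HCl pH 8.0, 0.01% Tween 20; compounds preincubated 15 min at room temperature. Nle-KRR-AMC 10 microM (Km 18.3 µM); 15-min fluorescence change (340/450 nm) fitted to 4-parameter Hill.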

Test [19] addresses N-terminal Xaa-Pro-Lys N-methyltransferase 1 (Homo sapiens) (UniProt Q9BV86). Nature of the test: qHTS Assay for Inhibitors of N-terminal methyltransferase 1 (NTMT1): LOPAC validation of the NTMT1 SAHH-coupled ThioGlo3 Assay (AID 1347143). To be noted: recombinant NTMT1, SAHH-coupled ThioGlo3 fluorescence. The method, boiled down:
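NTMT1 125nM + cpds (various conc.), 1 min RT; add SAM 100uM/SAHH 10uM/ThioGlo3 15uM (addition mix). SAHH-coupled thiol detection, Ex340/Em450, t0 and 30 min RT; signal normalized to background. LOPAC 1280-cpd pilot.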

Structures are written as SMILES. Where “and” joins values, the source holds several entries; their conditions need not be identical. Equal values may be shown once. Results filed as inconclusive are left out. Calls of active or inactive are those of the source. The call rests on the fitted dose curve; in most records, active means well fitted curve in the direction sought with a large enough effect; inconclusive means small, poorly fitted or top-dose-only effect, or another doubt; inactive means no such curve, though single readings can be large; an effect the other way counts as inactive or inconclusive.

Sequence of Furin (Homo sapiens) (P09958 whole entry, looked up): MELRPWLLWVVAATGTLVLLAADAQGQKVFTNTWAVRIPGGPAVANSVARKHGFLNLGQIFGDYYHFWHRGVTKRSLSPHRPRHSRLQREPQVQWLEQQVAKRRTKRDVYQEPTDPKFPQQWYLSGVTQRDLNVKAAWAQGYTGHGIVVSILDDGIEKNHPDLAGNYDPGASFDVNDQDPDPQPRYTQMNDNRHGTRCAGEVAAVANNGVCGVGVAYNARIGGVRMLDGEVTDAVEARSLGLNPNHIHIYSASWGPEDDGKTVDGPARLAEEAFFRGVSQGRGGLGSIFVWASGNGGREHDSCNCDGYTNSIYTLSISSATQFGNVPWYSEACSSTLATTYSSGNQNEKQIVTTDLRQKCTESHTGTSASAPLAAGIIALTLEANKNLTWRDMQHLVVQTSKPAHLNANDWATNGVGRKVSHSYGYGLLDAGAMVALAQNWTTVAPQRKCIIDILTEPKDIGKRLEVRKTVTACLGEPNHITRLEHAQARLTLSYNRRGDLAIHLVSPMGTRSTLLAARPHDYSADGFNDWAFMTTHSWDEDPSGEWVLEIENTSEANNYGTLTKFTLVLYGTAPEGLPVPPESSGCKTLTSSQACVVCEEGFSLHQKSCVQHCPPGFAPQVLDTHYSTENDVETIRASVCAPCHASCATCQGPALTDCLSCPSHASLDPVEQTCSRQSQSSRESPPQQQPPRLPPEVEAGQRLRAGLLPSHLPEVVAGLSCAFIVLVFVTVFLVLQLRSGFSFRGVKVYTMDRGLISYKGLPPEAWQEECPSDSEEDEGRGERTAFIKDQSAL
Sequence of N-terminal Xaa-Pro-Lys N-methyltransferase 1 (Homo sapiens) (Q9BV86 whole entry, looked up): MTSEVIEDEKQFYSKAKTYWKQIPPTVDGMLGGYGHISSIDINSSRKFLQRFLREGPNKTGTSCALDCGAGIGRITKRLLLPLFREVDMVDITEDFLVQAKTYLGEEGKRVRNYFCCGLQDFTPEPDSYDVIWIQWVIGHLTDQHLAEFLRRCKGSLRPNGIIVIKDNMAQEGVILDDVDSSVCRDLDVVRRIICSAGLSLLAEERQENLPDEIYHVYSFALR

As to `Cc1cc(-c2ccc(N=Nc3c(S(=O)(=O)O)cc4cc(S(=O)(=O)O)cc(N)c4c3O)c(C)c2)ccc1N=Nc1c(S(=O)(=O)O)cc2cc(S(=O)(=O)O)cc(N)c2c1O`, the Potency in test [1] was 2.24 µM (active). Also, in [2], the outcome was inactive.

For the molecule `CCC(C)[C@@H](N)C(=O)O` (stereo partly specified), the molecule was classed as inactive in test [3].

With `CC(C)(C)CC(C)(C)c1cc(Cc2cc(C(C)(C)CC(C)(C)C)cc(-n3nc4ccccc4n3)c2O)c(O)c(-n2nc3ccccc3n2)c1`, the outcome with Furin (Homo sapiens) was inactive. Further, the Potency entry in [1] is “inactive”.

As to `O=C(OCc1ccccc1)c1ccc(O)cc1`, in test [4], the Potency entry is “inactive”. In addition, the call in test [5], in test [6], in [7], in test [8], in test [9] and in test [10] was inactive. In addition, the outcome in test [11], in test [12], in [13] and in [3] was inactive.

As to `CCOC(=O)C1=C(COCCN)NC(C)=C(C(=O)OC)C1c1ccccc1Cl` (stereo unspecified), the molecule was called inactive in [3].

As for `C[C@@](Cc1ccc(O)c(O)c1)(NN)C(=O)O`, in test [3], the call was inactive.

For the molecule `NC[C@H]1O[C@H](O[C@H]2[C@H](O)[C@@H](O[C@H]3O[C@H](CO)[C@@H](O)[C@H](N)[C@H]3O)[C@H](N)C[C@@H]2N)[C@H](N)C[C@@H]1O`, in [3], the molecule was classed as inactive.

For `O=C1c2ccccc2C(=O)c2c1ccc(O)c2O`, the Potency in test [4] was 23.7 µM (active). In addition, the result in test [14], in [5], in test [6], in test [7], in test [8] and in test [15] was inactive. Also, the outcome in test [9], in [10], in [11], in test [12] and in [13] was inactive.

For the molecule `CC(=O)Oc1cccc2c1C(=O)c1c(OC(C)=O)cc(C(=O)O)cc1C2=O`, the outcome in test [14], in test [7], in [8], in test [9], in test [11] and in test [12] was inactive. Besides, the result in test [13] was inactive.

Turning to `CC/C=C\C/C=C\C/C=C\C/C=C\C/C=C\C/C=C\CCC(=O)O`, in test [3], the call was inactive.

For the molecule `C[C@H]1O[C@@H](O[C@H]2[C@@H](O)C[C@H](O[C@H]3[C@@H](O)C[C@H](O[C@H]4CC[C@@]5(C)[C@H](CC[C@@H]6[C@@H]5C[C@@H](O)[C@]5(C)[C@@H](C7=CC(=O)OC7)CC[C@]65O)C4)O[C@@H]3C)O[C@@H]2C)C[C@H](O)[C@@H]1O`, the molecule was classed as inactive in the test with Furin (Homo sapiens). Further, the Potency result in test [16] is “inactive”.

For `COc1ccc2nc(NC(=O)Nc3ccccc3)sc2c1`, the molecule was classed as inactive in test [14], in [5], in [6], in [7], in test [8] and in test [9]. Further, the result in test [10], in [11], in test [12], in [13] and in test [3] was inactive.

On to `N[C@@H](Cc1cc(I)c(Oc2ccc(O)c(I)c2)c(I)c1)C(=O)O`, for which the molecule was called inactive with Furin (Homo sapiens).

For the molecule `O=C(O)[C@@H]1C[C@H](CP(=O)(O)O)CCN1`, the outcome in test [3] was inactive.

As to `N[C@H](CC(=O)O)C(=O)O`, in [3], the result was inactive.

`CC1(C)C(\C=C/C=C\C=C/C=C2/N(CCCCS(=O)(=O)O)c3ccc4ccccc4c3C2(C)C)=[N+](CCCCS(=O)(=O)[O-])c2ccc3ccccc3c21`: in test [1], the Potency is 3.98 µM (active). Moreover, the result in test [2] was inactive.

Turning to `O=C(O)CCC/C=C\C[C@@H]1[C@@H](/C=C/[C@@H](O)COc2cccc(Cl)c2)[C@H](O)C[C@@H]1O`, the molecule was called inactive in test [3].

With `O=C(O)Cc1nn(Cc2ccc(Br)cc2F)c(=O)c2ccccc12`, in test [3], the molecule was classed as inactive.

As for `CO[C@H]1C[C@H](O[C@@H]2/C(C)=C/C[C@@H]3C[C@@H](C[C@]4(CC[C@H](C)[C@@H](C5CCCCC5)O4)O3)OC(=O)[C@@H]3C=C(C)/C(=N/O)[C@H]4OC/C(=C\C=C\[C@@H]2C)[C@]43O)O[C@@H](C)[C@@H]1O`, the outcome in [17] was inactive.

For `O=C(O)Cc1cc(I)c(Oc2ccc(O)c(I)c2)c(I)c1`, the molecule was classed as inactive with Furin (Homo sapiens). Moreover, the Potency in test [18] is 15.6 µM (active); in [1], 2.21 µM (active) and 10 µM (active).

For `Oc1ccc(/C=C/c2cc(O)cc(O)c2)cc1`, in [4], the Potency result is “inactive”. Besides, the outcome in [5], in test [6], in [7], in test [8], in test [15] and in test [9] was inactive. Further, the call in [11], in test [12] and in [13] was inactive. For the same molecule, the Potency in test [19] was 50.1 µM (active); in test [16] it was 26.7 µM (active).

On to `CNC(=O)[C@H](Cc1c[nH]c2ccccc12)NC(=O)[C@@H](CC(=O)NO)CC(C)C`, for which, in test [3], the outcome was inactive.

As for `Nc1ccc(N=Nc2ccccc2)c(N)n1`, the Potency result in test [4] was “inactive”. The call in test [5], in [6], in test [7], in test [8], in test [9] and in [10] was inactive. Also, the molecule was called inactive in test [11], in [12], in test [13] and in test [3].

Regarding `COC(=O)C(CN)c1c[nH]c2ccc(OC)cc12` (stereo unspecified), in test [3], the molecule was called inactive.

As for `O=C1CCC(c2ccccc2)(C2CCN(Cc3ccccc3)CC2)C(=O)N1` (stereo unspecified), in test [3], the call was inactive.

Consider `COc1ccc(C[C@H](C)NC[C@@H](O)c2ccc(O)c(NC=O)c2)cc1`, for which the result in [3] was inactive.

In the case of `CN(C)CCCSc1ccccc1NC(=O)/C=C/c1ccccc1`, the Potency in test [4] was 21.1 µM (active). The molecule was classed as inactive in [14], in [8], in test [10], in [11], in test [12] and in test [13]. In addition, the molecule was classed as inactive in test [3].

For `O=C(O)CCC(=O)c1ccc(-c2ccccc2)cc1`, the Potency result in [4] is “inactive”. In addition, the call in test [14], in test [5], in [6], in test [7], in [8] and in test [15] was inactive. Besides, the molecule was classed as inactive in test [9], in test [10], in test [11], in test [12], in [13] and in test [3].
